From PubChem BioAssay (NCI)
About 83,000 compounds went through this panel and 20% of them were active in at least one assay; those are over-represented in the sample as a whole.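 Step 1: grow cells in 96-well plates. Step 2: add test compound at a single concentration. Step 3: incubate 48 h. Step 4: record percent growth.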 Active and inactive are the calls of the source. How the source made its calls: active means growth percent below 10; inactive means the rest.

system: HCC-2998 colon; assay: NCI-60 one-dose screen, 48 h (100 = growth as untreated, 0 = no growth, -100 = all killed); conditions: 10 µM unless noted

Row | Structure (SMILES) | growth
1 | O=C(O)Cn1ccc2ccccc21 | 104% (inactive)
2 | Cc1ccc2nc(CN(CCN(Cc3nc4ccc(C)cc4[nH]3)Cc3nc4ccc(C)cc4[nH]3)Cc3nc4ccc(C)cc4[nH]3)[nH]c2c1 | -65% (active)
3 | CO[C@@]12[C@@H]3NC3CN1C1=C(C(=O)C(N)=C(C)C1=O)[C@@H]2COC(N)=O (some centres not stated) | -44.8% (active)
4 | COCCn1c(Nc2ccc(C(=O)NO)cc2)nc2ccccc21 | 73.3% (inactive)
5 | N#Cc1c(NN)n(C2OC(CO)C(O)C2O)c2ncnc(N)c12 (configuration not stated) | -9.45% (active)
6 | Cc1cc(O)ccc1C1=NN(c2ccc(S(N)(=O)=O)cc2)C(=O)CC1 | 64% (inactive)
7 | CC(=O)OC1Oc2cc(C)c(C)cc2-c2oc(=O)c(-c3ccc(F)cc3)cc21 (configuration not stated) | 56.7% (inactive)
8 | CCCCCCCCCCCCCCCC1=NCC[N+]1(CCO)CCO | 82.5% (inactive)
9 | Nc1cc2nc3ccccc3oc-2cc1=O | 79.4% (inactive)
10 | O=C1C=CC(=O)N1CO | 107% (inactive)
11 | COc1ccc(C2C=C(c3ccc(Cl)cc3)N=C3SC=CN32)cc1 (configuration not stated) | 119% (inactive)
12 | CCCCCc1c(C)[nH]c(/C=C2\N=C(c3ccc[nH]3)C=C2CC)c1C | -90.4% (active)
13 | COc1ccc(CCN2COc3c([C@@H](C)CCC=C(C)C)ccc(C)c3C2)cc1OC | -70.3% (active)
14 | Cc1nc([C@H]2CC[C@H]3[C@@H]4CCC5=CC(=O)CC[C@]5(C)[C@H]4CC[C@]23C)cs1 | 61.1% (inactive)
15 | CC(=O)OC1Oc2ccccc2-c2oc3nc(=N)n(C)c-3cc21 (configuration not stated) | 102% (inactive)
16 | Cn1c(=O)c2c3c(oc2c2ccccc21)C(=O)c1ccccc1C3=O | 102% (inactive)
17 | CN(CCO)c1ccc(N2Cc3ccccc3OC3=C2C(=O)c2c(O)ccc(O)c2C3=O)cn1 | -84.2% (active)
18 | Fc1ccc(-c2nnc(N3CCOCC3)c3ccccc23)cc1 | 110% (inactive)

Row | Structure (SMILES) | growth
19 | CC(=O)[C@@]1(O)[C@H](C)C[C@H]2[C@@H]3C=C(C)C4=Cc5c(cnn5-c5ccccc5)C[C@]4(C)[C@H]3[C@@H](O)C[C@@]21C | 19.8% (inactive)
20 | N#Cc1c(N)n(C2OC(CO)C(O)C2O)c2ncnc(N)c12 (configuration not stated) | -35.2% (active)
21 | CCCCCCCCCCCCCCCCCC1=NC(C)(C)CN1C(C)(C)CO | -100% (active)
22 | CC(=O)OC1Oc2cc(C)c(C)cc2-c2oc(=O)c(-c3cc4ccccc4oc3=O)cc21 (configuration not stated) | 96.2% (inactive)
23 | SCc1ccc(CS)cc1 | 101% (inactive)
24 | CC1=C(C(=O)Nc2ccc(F)cc2)C(c2ccccc2)C2=C(CC(C)(C)CC2=O)N1 (configuration not stated) | 103% (inactive)
25 | O=C(C(=O)c1cccnc1)c1cccnc1 | 99.1% (inactive)
26 | Clc1ccc2c(c1)-n1cccc1C(c1ccc3ccccc3c1)=NC2 | 87.9% (inactive)
27 | F | 24.4% [6.87 mM] (inactive)
28 | COc1cccc(OCC(O)CN2CCN(c3ccccc3)CC2)c1 (configuration not stated) | 106% (inactive)
29 | CSCCC1NC(=O)C(C(C)=Nc2ccccc2)=C1O (configuration not stated) | 113% (inactive)
30 | CC(OC(=O)Nc1cccc(Cl)c1)C(=O)O (configuration not stated) | 99.8% (inactive)
31 | C1=C\CCCCN2CC[C@H]3[C@H](CCCC/C=C\CCCN4C[C@@H](CCCCC/1)C[C@@H]3C4)C2 | 22.1% (inactive)
32 | CCOc1c(C#N)c2c(N)ncnc2n1C1OC(CO)C(O)C1O (configuration not stated) | 84.1% (inactive)
33 | Cc1ccc(O)c(Cc2ccccc2)c1 | 102% (inactive)
34 | c1ccc2c(c1)cnc1ccccc12 | 101% (inactive)
35 | O=C(Nc1ccc(Oc2ccc(NC(=O)Nc3ccccc3Cl)cc2)cc1)Nc1ccccc1Cl | 80.4% (inactive)

system: KM12 colon; assay: as above; conditions: 10 µM unless noted

Row | Structure (SMILES) | growth
36 | O=C(O)Cn1ccc2ccccc21 | 109% (inactive)
37 | Cc1ccc2nc(CN(CCN(Cc3nc4ccc(C)cc4[nH]3)Cc3nc4ccc(C)cc4[nH]3)Cc3nc4ccc(C)cc4[nH]3)[nH]c2c1 | -95.9% (active)
38 | COCCn1c(Nc2ccc(C(=O)NO)cc2)nc2ccccc21 | 51.9% (inactive)
39 | N#Cc1c(NN)n(C2OC(CO)C(O)C2O)c2ncnc(N)c12 (configuration not stated) | 1.94% (active)
40 | CCCCCNCCCCCNc1cc(OC)cc2cccnc12 | 103% (inactive)
41 | Cc1cc(O)ccc1C1=NN(c2ccc(S(N)(=O)=O)cc2)C(=O)CC1 | 22.7% (inactive)
42 | CC(=O)OC1Oc2cc(C)c(C)cc2-c2oc(=O)c(-c3ccc(F)cc3)cc21 (configuration not stated) | 23.7% (inactive)
43 | Nc1cc2nc3ccccc3oc-2cc1=O | 32.4% (inactive)
44 | CCOC(=O)C(=CNc1ccccc1Cl)C(=O)OCC | 105% (inactive)
45 | O=[N+]([O-])c1cc(F)c2cccnc2c1O | 111% (inactive)
46 | O=C1C=CC(=O)N1CO | 128% (inactive)
47 | COc1ccc(C2C=C(c3ccc(Cl)cc3)N=C3SC=CN32)cc1 (configuration not stated) | 112% (inactive)
48 | CCCCCc1c(C)[nH]c(/C=C2\N=C(c3ccc[nH]3)C=C2CC)c1C | -91.4% (active)
49 | COc1ccc(CCN2COc3c([C@@H](C)CCC=C(C)C)ccc(C)c3C2)cc1OC | 51.8% (inactive)
50 | Cc1nc([C@H]2CC[C@H]3[C@@H]4CCC5=CC(=O)CC[C@]5(C)[C@H]4CC[C@]23C)cs1 | 65.9% (inactive)
51 | CC(=O)OC1Oc2ccccc2-c2oc3nc(=N)n(C)c-3cc21 (configuration not stated) | 209% (inactive)
52 | Cn1c(=O)c2c3c(oc2c2ccccc21)C(=O)c1ccccc1C3=O | 91.5% (inactive)
53 | CN(CCO)c1ccc(N2Cc3ccccc3OC3=C2C(=O)c2c(O)ccc(O)c2C3=O)cn1 | -78% (active)
54 | Fc1ccc(-c2nnc(N3CCOCC3)c3ccccc23)cc1 | 109% (inactive)

Row | Structure (SMILES) | growth
55 | CC(=O)[C@@]1(O)[C@H](C)C[C@H]2[C@@H]3C=C(C)C4=Cc5c(cnn5-c5ccccc5)C[C@]4(C)[C@H]3[C@@H](O)C[C@@]21C | -45% (active)
56 | N#Cc1c(N)n(C2OC(CO)C(O)C2O)c2ncnc(N)c12 (configuration not stated) | -3.95% (active)
57 | CCCCCCCCCCCCCCCCCC1=NC(C)(C)CN1C(C)(C)CO | -100% (active)
58 | CC(=O)OC1Oc2cc(C)c(C)cc2-c2oc(=O)c(-c3cc4ccccc4oc3=O)cc21 (configuration not stated) | 103% (inactive)
59 | SCc1ccc(CS)cc1 | 114% (inactive)
60 | CC1=C(C(=O)Nc2ccc(F)cc2)C(c2ccccc2)C2=C(CC(C)(C)CC2=O)N1 (configuration not stated) | 84.5% (inactive)
61 | O=C(C(=O)c1cccnc1)c1cccnc1 | 108% (inactive)
62 | Clc1ccc2c(c1)-n1cccc1C(c1ccc3ccccc3c1)=NC2 | 71.8% (inactive)
63 | F | 9.89% [6.87 mM] (active)
64 | COc1cccc(OCC(O)CN2CCN(c3ccccc3)CC2)c1 (configuration not stated) | 112% (inactive)
65 | CSCCC1NC(=O)C(C(C)=Nc2ccccc2)=C1O (configuration not stated) | 79.3% (inactive)
66 | CC(OC(=O)Nc1cccc(Cl)c1)C(=O)O (configuration not stated) | 101% (inactive)
67 | C1=C\CCCCN2CC[C@H]3[C@H](CCCC/C=C\CCCN4C[C@@H](CCCCC/1)C[C@@H]3C4)C2 | 58.1% (inactive)
68 | CCOc1c(C#N)c2c(N)ncnc2n1C1OC(CO)C(O)C1O (configuration not stated) | 10.6% (inactive)
69 | COc1cc(/C=C/c2ccc3c(Br)cc(Br)c(O)c3n2)ccc1O | 20.8% (inactive)
70 | Cc1ccc(O)c(Cc2ccccc2)c1 | 103% (inactive)
71 | c1ccc2c(c1)cnc1ccccc12 | 102% (inactive)
72 | O=C(Nc1ccc(Oc2ccc(NC(=O)Nc3ccccc3Cl)cc2)cc1)Nc1ccccc1Cl | 40.8% (inactive)
